Reference: PubChem BioAssay (Tox21)
Values joined by “and” are separate entries in the source; they are usually repeats but may differ in a detail not shown here. Identical values can stand only once. Inconclusive results are not listed. The source holds several records for some structures; these can differ, active in one and inactive in another. Active and inactive are the calls of the source. Unless noted, calls follow the shape of the dose curve; as a rule, active = well fitted curve in the direction sought with a large enough effect in the repeat runs; inconclusive = weak or mixed curves; inactive = no such curve, though single readings can be large; an effect the other way counts as inactive or inconclusive.

What was measured:
[1] = qHTS assay to identify small molecule antagonists of the estrogen receptor alpha (ER-alpha) signaling pathway using the BG1 cell line in the presence of 0.1 nM 17-beta-estradiol - cell viability counter screen (AID 1259241); also: nearly all actives have a fitted effect of over 40% in size; also: potency is read from the fitted curve at half-maximal effect
Summary of the method: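 Measures cytotoxicity alongside the ER-alpha antagonist readout: VM7Luc4E2 cells, charcoal-stripped serum, 0.1 nM 17beta-estradiol final, 22 hr compound incubation at 37C, CellTiter-Fluor fluorescence.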

[2] = qHTS assay to identify small molecule antagonists of the androgen receptor (AR) signaling pathway using the MDA cell line in the presence of 0.5 nM R1881 - cell viability counter screen (AID 1259242); also: nearly all actives have a fitted effect of over 45% in size; also: potency is read from the fitted curve at half-maximal effect
Summary of the method: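 Concentration-response screen of compounds for toxicity in MDA-kb2 reporter cells: 16 hr at 37C with 0.5 nM R1881, endpoint live-cell protease fluorescence measured in the reporter wells.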

[3] = biological target: Estrogen receptor (Homo sapiens) (UniProt P03372); test: qHTS assay to identify small molecule antagonists of the estrogen receptor alpha (ER-alpha) signaling pathway using the BG1 cell line in the presence of 0.1 nM 17-beta-estradiol (AID 1259244); also: nearly all actives have a fitted effect of over 50% in size; also: potency is read from the fitted curve at half-maximal effect
Chain of Estrogen receptor (Homo sapiens) (P03372 whole entry, looked up): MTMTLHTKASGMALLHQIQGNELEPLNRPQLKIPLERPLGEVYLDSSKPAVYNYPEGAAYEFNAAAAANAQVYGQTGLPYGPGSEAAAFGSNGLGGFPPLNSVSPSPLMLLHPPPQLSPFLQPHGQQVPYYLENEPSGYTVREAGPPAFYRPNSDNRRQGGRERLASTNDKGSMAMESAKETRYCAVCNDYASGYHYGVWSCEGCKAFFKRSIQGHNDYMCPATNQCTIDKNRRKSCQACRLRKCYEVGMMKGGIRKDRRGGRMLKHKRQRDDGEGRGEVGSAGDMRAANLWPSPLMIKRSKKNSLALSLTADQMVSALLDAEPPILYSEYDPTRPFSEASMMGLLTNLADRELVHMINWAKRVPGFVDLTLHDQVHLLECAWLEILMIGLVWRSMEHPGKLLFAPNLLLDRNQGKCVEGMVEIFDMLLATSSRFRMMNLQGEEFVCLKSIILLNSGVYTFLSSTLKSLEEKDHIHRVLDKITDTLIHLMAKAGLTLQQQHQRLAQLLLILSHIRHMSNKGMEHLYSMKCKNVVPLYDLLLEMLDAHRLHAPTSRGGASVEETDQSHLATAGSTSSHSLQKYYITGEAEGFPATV
Summary of the method: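 Compounds were tested against 0.1 nM (final) 17beta-estradiol in VM7Luc4E2 cells, which express full-length ER-alpha and an ERE-luciferase reporter; luminescence was recorded following 22 h exposure.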

[4] = qHTS assay to identify small molecule phospholipidosis (PLD) inducers (AID 1259344; active = well fitted curve in the direction sought with a large enough effect; an effect the other way counts as inactive or inconclusive)
Summary of the method: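 Read-out is LipidTOX Red fluorescence (ex 595/em 615) imaged in HepG2 cells after 24 h compound exposure at 37 C, with Hoechst nuclear counterstain (ex 352/em 461) allowing per-cell normalisation.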

[5] = qHTS assay to identify small molecule HDAC inhibitors (AID 1259364);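 also: wild-type HCT-116 cells with endogenous class I/II HDAC activity; top concentration of the series differs between compounds; nearly all actives have a fitted effect of over 45% in size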
Summary of the method: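 Screening used wild-type human colon HCT-116 cells incubated overnight, dosed with compounds for 2 hours, and assayed with a homogeneous luminogenic HDAC I/II reagent for 30 minutes at room temperature.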

[6] = qHTS assay to identify small molecule HDAC inhibitors - cell viability counter screen (AID 1259365); also: nearly all actives have a fitted effect of over 50% in size; also: potency is read from the fitted curve at half-maximal effect
Summary of the method: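 Following a 2hr exposure of overnight-plated wild-type HCT-116 cells to DMSO-delivered compounds, CellTiter-Glo was added and luminescence recorded after 30min at room temperature.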

[7] = qHTS assay to identify small molecule agonists of the sonic hedgehog signaling (Shh) pathway - cell viability counter screen (AID 1259366); also: nearly all actives have a fitted effect of over 50% in size; also: potency is read from the fitted curve at half-maximal effect
Summary of the method: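 After a 4hr attachment at 37C, NIH/3T3 cells bearing an integrated Gli1-driven luciferase reporter were dosed with compounds. Treatment lasted 24hr, with the final hour including CellTiter-Fluor for a fluorescence viability measurement.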

[8] = qHTS assay to identify small molecule antagonists of the sonic hedgehog signaling (Shh) pathway - cell viability counter screen (AID 1259367); also: nearly all actives have a fitted effect of over 55% in size; also: potency is read from the fitted curve at half-maximal effect
Summary of the method: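 Fluorescence read-out (CellTiter-Fluor, 1 hr at 37C) taken after 23 hr compound treatment of 3T3 Gli1-Luc cells stimulated with conditioned medium. Cells were seeded at 2,000 per well and pre-incubated 4 hr.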

[9] = qHTS assay to identify small molecule agonists of the sonic hedgehog signaling (Shh) pathway (AID 1259368; calls by dose curve;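 also: NIH/3T3-derived 3T3Gli1-Luc cells carrying a stable Gli1-driven firefly luciferase reporter; series mostly up to about 92 µM; nearly all actives have a fitted effect of over 15% in size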)
Summary of the method: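 Hedgehog pathway agonism scored by increased firefly luciferase luminescence in 3T3Gli1-Luc cells treated 24 hr at 37 C; detection used a 30 min room-temperature reagent incubation.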

[10] = qHTS assay to identify small molecule antagonists of the sonic hedgehog signaling (Shh) pathway (AID 1259369; calls by dose curve; also: nearly all actives have a fitted effect of over 45% in size; also: potency is read from the fitted curve at half-maximal effect)
Summary of the method: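 NIH/3T3 stable Gli1-Luc clone, 2,000 cells/well, 4hr settle; cpd + conditioned medium 24hr; Luc reagent 30min RT; luminescence.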

[11] = qHTS assay to identify small molecule agonists of the androgen receptor (AR) signaling pathway in the presence of an antagonist - cell viability counter screen (AID 1259379); also: nearly all actives have a fitted effect of over 25% in size; also: potency is read from the fitted curve at half-maximal effect
Summary of the method: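 MDA-kb2 viability measured by CellTiter-Fluor fluorescence in the same wells as the luciferase signal; nilutamide 3.0uM final; 15-point compound titration; 16 hr at 37C.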

[12] = qHTS assay to identify small molecule agonists of the estrogen receptor beta (ER-beta) signaling pathway - cell viability counter screen (AID 1259380); also: nearly all actives have a fitted effect of over 30% in size; also: potency is read from the fitted curve at half-maximal effect
Summary of the method: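 Measured: luminescence from CellTiter-Glo after 30 min at room temperature, added to wells already read for the LiveBLAzer FRET reporter (2 hr substrate); ER-beta-UAS-bla HEK293T cells had 16 hr compound treatment at 37C, 5% CO2.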

[13] = qHTS assay to identify small molecule antagonists of the estrogen receptor beta (ER-beta) signaling pathway - cell viability counter screen (AID 1259382); also: nearly all actives have a fitted effect of over 55% in size; also: potency is read from the fitted curve at half-maximal effect
Summary of the method: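 Readout: luminescence, CellTiter-Glo, same wells as bla assay. System: ER-beta-UAS-bla GripTite HEK293T, 2% charcoal-stripped FBS. Exposure: compounds plus 1nM 17-beta-estradiol, 16 hr, 37C.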

[14] = biological target: Estrogen receptor (Homo sapiens) (UniProt P03372); test: qHTS assay to identify small molecule agonists of the estrogen receptor alpha (ER-alpha) signaling pathway in the presence of an antagonist (AID 1259383; calls by dose curve; also: top concentration of the series differs between compounds; nearly all actives have a fitted effect of over 15% in size)
Summary of the method: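 Quantitative HTS confirmation: compounds titrated at 15 concentrations onto estrogen-deprived VM7Luc4E2 cells carrying a four-ERE luciferase construct, with ICI-182,780 present at 10.0nM final. Signal is luminescence after 22hr exposure.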

[15] = biological target: Androgen receptor (Homo sapiens) (UniProt P10275); test: qHTS assay to identify small molecule antagonists of the androgen receptor (AR) signaling pathway using the MDA cell line in the presence of 0.5 nM R1881 (AID 1259243); also: nearly all actives have a fitted effect of over 50% in size
Chain of Androgen receptor (Homo sapiens) (P10275 whole entry, looked up): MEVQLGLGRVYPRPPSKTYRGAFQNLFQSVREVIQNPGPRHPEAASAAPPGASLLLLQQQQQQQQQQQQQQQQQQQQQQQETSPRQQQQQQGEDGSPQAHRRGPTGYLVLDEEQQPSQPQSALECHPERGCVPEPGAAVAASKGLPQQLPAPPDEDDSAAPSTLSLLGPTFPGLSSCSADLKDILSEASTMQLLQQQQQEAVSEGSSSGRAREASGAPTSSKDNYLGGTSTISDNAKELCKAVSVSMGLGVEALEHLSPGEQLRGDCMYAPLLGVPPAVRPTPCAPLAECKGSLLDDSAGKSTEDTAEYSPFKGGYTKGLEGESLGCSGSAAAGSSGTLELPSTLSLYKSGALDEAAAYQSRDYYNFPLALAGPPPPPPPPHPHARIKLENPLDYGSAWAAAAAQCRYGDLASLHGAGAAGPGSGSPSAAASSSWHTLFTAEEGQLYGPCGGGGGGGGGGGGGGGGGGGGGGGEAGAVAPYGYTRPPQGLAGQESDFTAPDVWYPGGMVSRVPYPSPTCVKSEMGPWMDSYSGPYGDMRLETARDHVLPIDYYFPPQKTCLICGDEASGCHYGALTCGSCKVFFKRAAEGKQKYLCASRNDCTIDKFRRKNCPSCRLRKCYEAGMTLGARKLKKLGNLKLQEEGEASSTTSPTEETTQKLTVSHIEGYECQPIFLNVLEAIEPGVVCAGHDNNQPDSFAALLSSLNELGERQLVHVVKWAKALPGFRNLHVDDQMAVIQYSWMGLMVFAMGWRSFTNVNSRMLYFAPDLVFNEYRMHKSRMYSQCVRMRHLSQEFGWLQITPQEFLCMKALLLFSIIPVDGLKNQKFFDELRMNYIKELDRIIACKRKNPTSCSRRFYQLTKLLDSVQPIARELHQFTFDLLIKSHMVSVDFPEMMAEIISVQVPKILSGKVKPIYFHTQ
Summary of the method: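 With R1881 held at 0.5 nM (final), compound effects on MMTV-luciferase expression in MDA-kb2 cells were scored by luminescence after a 16 hr, 37C incubation.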

[16] = biological target: Estrogen receptor beta (Homo sapiens) (UniProt Q92731); test: qHTS assay to identify small molecule agonists of the estrogen receptor beta (ER-beta) signaling pathway (AID 1259377; active = well fitted activation curve with a large enough effect in the signal ratio in the repeat runs, not every such curve was filed as active; the % refers to the signal ratio)
Chain of Estrogen receptor beta (Homo sapiens) (Q92731 whole entry, looked up): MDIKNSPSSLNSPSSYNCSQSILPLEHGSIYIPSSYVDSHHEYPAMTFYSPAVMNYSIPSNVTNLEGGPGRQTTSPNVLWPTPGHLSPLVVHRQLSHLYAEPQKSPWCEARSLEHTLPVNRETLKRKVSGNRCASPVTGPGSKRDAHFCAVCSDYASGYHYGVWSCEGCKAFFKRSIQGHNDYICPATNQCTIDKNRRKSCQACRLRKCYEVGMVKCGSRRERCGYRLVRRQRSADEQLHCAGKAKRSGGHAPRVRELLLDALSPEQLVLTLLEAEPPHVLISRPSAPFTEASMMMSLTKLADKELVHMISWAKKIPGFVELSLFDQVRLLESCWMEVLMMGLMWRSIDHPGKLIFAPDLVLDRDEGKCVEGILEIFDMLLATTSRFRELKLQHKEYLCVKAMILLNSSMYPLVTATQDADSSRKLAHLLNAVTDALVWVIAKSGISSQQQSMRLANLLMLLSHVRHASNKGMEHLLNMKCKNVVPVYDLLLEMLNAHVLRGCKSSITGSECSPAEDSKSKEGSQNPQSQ
Summary of the method: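 In HEK293T cells bearing a UAS-beta-lactamase reporter under ER-beta control, DMSO-delivered compounds were incubated for 16 hr at 37C. Activity was detected as fluorescence 2 hours after LiveBLAzer B/G FRET substrate addition.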

[17] = biological target: Estrogen receptor beta (Homo sapiens) (UniProt Q92731); test: qHTS assay to identify small molecule antagonists of the estrogen receptor beta (ER-beta) signaling pathway (AID 1259378; active = well fitted inhibition curve with a large enough effect in the signal ratio in the repeat runs, not every such curve was filed as active; the % refers to the signal ratio; also: potency is read from the fitted curve at half-maximal effect)
Summary of the method: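 ER-beta-UAS-bla HEK293T cells in 2% charcoal-stripped FBS medium treated with compound plus 1nM final 17-beta-estradiol for 16 hr at 37C. Beta-lactamase reporter read by FRET substrate fluorescence after 2 hours at room temperature.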

[18] = biological target: Androgen receptor (Homo sapiens) (UniProt P10275); test: qHTS assay to identify small molecule agonists of the androgen receptor (AR) signaling pathway in the presence of an antagonist (AID 1259381; calls by dose curve; also: nearly all actives have a fitted effect of over 15% in size)
Summary of the method: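 Luminescent ONE-Glo read, 30min at room temperature, follows 16hr compound exposure (15 concentrations) of MDA-kb2 cells at 37C, 0% CO2, with nilutamide added at 3.0uM final.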

[19] = qHTS assay to identify small molecule agonists or antagonists of the thyroid stimulating hormone receptor (TSHR) signaling pathway - wild type cell line counter screen (AID 1259384; calls by dose curve)
Summary of the method: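 Wild-type Hek293 cells, 800/well, 18 h at 37C, then compound with Ro20-1724 for 30 min RT. cAMP by HTRF (cAMP-d2/anti-cAMP cryptate), 1 h RT, fluorescence read. 15 concentrations, triplicates.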

[20] = biological target: Thyrotropin receptor (Homo sapiens) (UniProt P16473); test: qHTS assay to identify small molecule antagonists of the thyroid stimulating hormone receptor (TSHR) signaling pathway (AID 1259385; calls by dose curve; also: nearly all actives have a fitted effect of over 20% in size)
Chain of Thyrotropin receptor (Homo sapiens) (P16473 whole entry, looked up): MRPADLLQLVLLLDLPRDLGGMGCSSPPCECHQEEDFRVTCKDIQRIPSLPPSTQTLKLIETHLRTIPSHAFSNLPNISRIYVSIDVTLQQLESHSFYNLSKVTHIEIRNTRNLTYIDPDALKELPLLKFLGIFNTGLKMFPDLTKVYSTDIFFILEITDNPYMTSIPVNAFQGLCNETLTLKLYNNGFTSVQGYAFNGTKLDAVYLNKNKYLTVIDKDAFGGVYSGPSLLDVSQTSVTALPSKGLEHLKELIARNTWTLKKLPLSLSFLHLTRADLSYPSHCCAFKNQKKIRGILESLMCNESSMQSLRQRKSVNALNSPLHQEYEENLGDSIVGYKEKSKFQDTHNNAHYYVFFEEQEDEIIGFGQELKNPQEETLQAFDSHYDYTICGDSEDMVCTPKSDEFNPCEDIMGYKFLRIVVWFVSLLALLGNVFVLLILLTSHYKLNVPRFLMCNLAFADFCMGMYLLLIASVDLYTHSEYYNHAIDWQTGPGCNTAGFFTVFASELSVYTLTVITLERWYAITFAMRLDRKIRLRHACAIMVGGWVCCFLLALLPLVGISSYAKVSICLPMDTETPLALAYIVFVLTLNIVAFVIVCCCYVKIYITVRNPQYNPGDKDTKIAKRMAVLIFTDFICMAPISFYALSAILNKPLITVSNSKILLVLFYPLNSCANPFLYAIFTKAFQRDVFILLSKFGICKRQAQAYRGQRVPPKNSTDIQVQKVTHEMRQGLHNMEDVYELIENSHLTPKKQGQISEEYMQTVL
Summary of the method: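 TSHR-HEK293 cells (800/well) plated 18 h, then compounds with Ro20-1724 and TSH at 1.5 ng/mL final, 30 min at room temperature. cAMP quantified by HTRF (cAMP-d2/anti-cAMP-cryptate, 1 h); 15 concentrations in triplicate.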
% is scaled to controls: 0 for no effect and ±100 for the full control effect.

CCCCC(CC)CN=C(N)NC(N)=NCCCCCCN=C(N)NC(N)=NCC(CC)CCCC (stereo not given)
active: Potency [1] 29.8 µM | Potency [2] 18.8 µM | Potency [3] 21.1 µM | Potency [6] 29.8 µM | Potency [7] 23.7 µM | Potency [8] 21.1 µM | Potency [10] 3.76 µM | Potency [11] 18.8 µM | Potency [12] 23.7 µM | Potency [13] 13.3 µM
inactive: Potency [4] | Potency [5] | Potency [9] | Potency [14]

CN(C)CCCOC1(Cc2ccccc2)CCCCCC1
inactive: Potency [1] | Potency [2] | Potency [15] | Potency [3] | Potency [5] | Potency [7] | Potency [8] | Potency [9] | Potency [16] | Potency [17] | Potency [11] | Potency [18] | Potency [13] | Potency [14] | outcome [19]

CC(C)(C)C(=O)OCOC(=O)C1N2C(=O)CC2S(=O)(=O)C1(C)C (stereo not given)
inactive: Potency [1] | Potency [2] | Potency [3] | PLD induction [4] 3.21% [at 0.0123 µM] | Potency [5] | Potency [7] | Potency [8] | Potency [9] | Potency [10] | Potency [11] | Potency [18] | Potency [13] | Potency [14] | outcome [19] | Potency [20]
active: Potency [17] 10.6 µM

CN(C)c1ccc(C2(c3ccc(N(C)C)cc3)OC(=O)c3cc(N(C)C)ccc32)cc1
inactive: Potency [1] | Potency [2] | Potency [15] | Potency [3] | Potency [5] | Potency [6] | Potency [7] | Potency [8] | Potency [9] | Potency [17] | Potency [11] | Potency [12] | Potency [14] | Potency [20]

Oc1ccc(Cl)cc1Sc1cc(Cl)ccc1O
30.6 µM (active) and inactive: Potency [7] | Potency [8]
inactive: Potency [1] | Potency [4] | Potency [5] | Potency [6] | Potency [9] | Potency [14]
active: Potency [2] 29.8 µM | Potency [3] 30.6 µM and 29.8 µM | Potency [10] 26.6 µM | Potency [17] 18.8 µM | Potency [11] 21.6 µM and 26.6 µM | Potency [13] 48.5 µM

O=C(c1ccc(F)cc1)C1CCN(CCn2c(=O)[nH]c3ccccc3c2=O)CC1
inactive: Potency [1] | Potency [2] | Potency [15] | Potency [3] | Potency [4] | Potency [5] | Potency [6] | Potency [7] | Potency [8] | Potency [9] | Potency [10] | Potency [16] | Potency [17] | Potency [11] | Potency [14] | outcome [19] | Potency [20]

Cc1cc(O)c(Cl)c(C)c1Cl
active: Potency [8] 24.3 µM
inactive: Potency [1] | Potency [2] | Potency [15] | Potency [3] | Potency [5] | Potency [6] | Potency [9] | Potency [10] | Potency [16] | Potency [17] | Potency [11] | Potency [13] | Potency [14] | Potency [20]
